# Assay results: ChEMBL document CHEMBL4513216, “Probing the Open Global Health Chemical Diversity Library for Multistage-Active Starting Points for Next-Generation Antimalarials” (ACS Infect Dis, 2020)
# In all, about 69,000 compounds went through this assay and about 8,600 (12%) showed an effect of 50% or more. Only a selection was taken, and strong results are over-represented in it overall.
# System: Plasmodium berghei
# Assay: Screen against P. berghei liver stage (PbLuc), transformed with Luciferase, at 10uM
# Assay type: functional, HepG2
# Details: tested at 10 uM
row,Compound,INHIBITION [%]
1,CO[C@H]1CN(C(=O)c2ccc(-c3ccccc3)[nH]2)CC[C@H]1N,-22.4
2,Cc1ccccc1C(=O)N1C[C@@H](O)[C@H](N2CCOCC2)C1,33.25
3,CN(CCCOc1ccccc1Cl)C(=O)CN1C[C@H]2CC[C@@H](CC1=O)N2,17
4,CCC(=O)NCC(=O)NCC1CCN(c2cc(Cl)ccc2C)C1 (stereo not given),23.73
5,COc1ccc(CCN2C(=O)O[C@@H]3CN(C4CCOCC4)C[C@@H]32)cc1,-5.12
6,CC(NC(=O)N1CCCC1)c1ccc(S(N)(=O)=O)cc1 (stereo not given),33.7
7,Cc1cc(C(=O)N2CC[C@H]3[C@H](C[C@@H](CN4CCCC4)N3C)C2)c(C)o1,39.5
8,CS(=O)(=O)N1CCC2(CC1)CC(CC(=O)NC1CC1)c1ccccc12 (stereo not given),37
9,Cc1noc(C(C)N2CCC(c3nc4ccccc4[nH]3)CC2)n1 (stereo not given),35.4
10,CCN1CCOCC12CCN(C(=O)C1CCCC1)CC2,-7.28
11,COCC(=O)NCc1ccc(-c2ncncc2C(=O)N(C)C)cc1,26.15
12,CN(C)C(=O)Cc1nc(CN2CCn3c(nnc3C3CC3)C2)cs1,8.81
13,Cc1noc2nc(C3CCN(CC4=CCCOC4)CC3)cc(C(F)F)c12,39.8
14,CSCC[C@@H](CO)Nc1ccc(-c2nc(C3CC3)no2)cn1,54.4
15,FC(F)(F)c1cccc(CN2CCOC[C@H](Oc3cccnc3)C2)c1,63.8
16,CCc1nc(C(=O)N2CCCCC2)nn1-c1ccccc1Cl,12.7
17,O=c1c(-c2ccnc(NC3CCCCC3)n2)cnc2sc(Cl)cn12,29.3
18,CC(C)c1ccccc1NC(=O)N1C[C@H]2CC[C@@H](C1)N(C)C2=O,-14.5
19,Cc1[nH]c2ccccc2c1CCNc1ncnc2c1CCNCC2,72.1
20,CCc1nc(NCCCn2cccn2)c2c(n1)c(C)nn2C,10.3
21,CC(C)c1ncc2c(n1)CN(c1ncnc3[nH]ccc13)CC2,63.4
22,Cc1c(Br)cnn1CC(=O)Nc1ccon1,34.2
23,Cc1ccsc1CN1CCc2c(nc(N3CCCCC3C)[nH]c2=O)C1 (stereo not given),85.7
24,COc1cc(N2C[C@H]3OCC[C@H]3[C@H](C(=O)N3CCCC3)C2)ncn1,30.3
25,COc1ccc2c(c1)CN(CC(=O)NC1CCCC1)CC2,-2.48
26,O=C(c1cccs1)N1CCC2(CC1)CN(c1cncnc1)C(=O)CO2,48.6
27,c1cc(-c2cn3nccc3nc2C2CCCCC2)nc(N2CCCC2)n1,82.7
28,c1cncc(CN2CC(Cc3nccc4cc[nH]c34)C2)c1,19.3
29,O=S(=O)(CCCS(=O)(=O)c1ccc2c(c1)OCCCO2)c1ccccc1,-46.8
30,C=C(C)COc1cccc(C(=O)N2CCC3(CCOCC3)CC2)c1,52.6
